Source: ChEMBL document CHEMBL4513149, “CO-ADD screening of MMV (CH) - MMV compounds” (2021)
Potency and affinity values are given separately.

What was measured:
Klebsiella pneumoniae = details: Concentration 20 uM; ASSAY_TEST Inhibition of Bacterial Growth; detection method Absorption (OD600); MEDIA CAMHB; plate type 384well; NBS; CORNING #3640; time 18 hr
Candida albicans = details: 20 µM
Cryptococcus neoformans = details: Concentration 20 uM; ASSAY_TEST Inhibition of Fungal Growth; detection method Resazurin; Absorption (OD600-OD570); plate type 384well; NBS; CORNING #3640

Compound: CC(C)(C(=O)Nc1ccc(F)cc1)n1cc(-c2ccccc2F)cn1
- Inhibition (Klebsiella pneumoniae): 12.71%
- Inhibition (Candida albicans): 7.41%
- Inhibition (Cryptococcus neoformans): -7.47%

Compound: CCOc1ccc2cc(-c3nn(CC4CCN(C)CC4)c4ncnc(N)c34)ccc2c1.Cl
- Inhibition (Klebsiella pneumoniae): 14.21%
- Inhibition (Candida albicans): 4.38%
- Inhibition (Cryptococcus neoformans): -9.79%

Compound: CC(C)(C)c1cc(C(=O)N2CCN(c3nccnc3C#N)CC2)n(Cc2ccccc2)n1
- Inhibition (Klebsiella pneumoniae): 14.9%
- Inhibition (Candida albicans): 6.36%
- Inhibition (Cryptococcus neoformans): 1.25%

Compound: COc1ccccc1CNC(=O)c1cc(C2CC2)nc2c1cnn2C(C)C
- Inhibition (Klebsiella pneumoniae): 8.65%
- Inhibition (Candida albicans): 6.8%
- Inhibition (Cryptococcus neoformans): -9.25%

Compound: Cc1nn2c(O)c3c(nc2c1-c1ccc(F)cc1)CCCC3
- Inhibition (Klebsiella pneumoniae): 11.6%
- Inhibition (Candida albicans): 3.69%
- Inhibition (Cryptococcus neoformans): -6.74%

Compound: Cc1cc(Cl)c(S(=O)(=O)N2CCCC2)cc1OCC(=O)NC1CCCCC1
- Inhibition (Klebsiella pneumoniae): 2.55%
- Inhibition (Candida albicans): 9.11%
- Inhibition (Cryptococcus neoformans): -9.39%

Compound: CC(C)(C)c1cnc(NC(=O)c2ccccc2O)s1
- Inhibition (Klebsiella pneumoniae): 10.5%
- Inhibition (Candida albicans): 11.6%
- Inhibition (Cryptococcus neoformans): 5.21%

Compound: O=C(NCCc1c[nH]c2ccccc12)c1cc2ccccc2oc1=O
- Inhibition (Klebsiella pneumoniae): 9.33%
- Inhibition (Candida albicans): 4.19%
- Inhibition (Cryptococcus neoformans): -9.92%

Compound: CC(C)(C)C(=O)N(CCCCCCN1C[C@H](O)[C@@H](O)[C@H](O)[C@H]1CO)C1CCCCCC1
- Inhibition (Klebsiella pneumoniae): 7.47%
- Inhibition (Candida albicans): 0.83%
- Inhibition (Cryptococcus neoformans): -2.01%

Compound: COc1nc2ccc(Br)cc2cc1[C@@H](c1ccccc1)[C@@](O)(CCN(C)C)c1cccc2ccccc12.O=C(O)C(F)(F)F
- Inhibition (Klebsiella pneumoniae): 17.53%
- Inhibition (Candida albicans): 4.38%
- Inhibition (Cryptococcus neoformans): 56.58%

Compound: Cc1cc(C)cc(COc2ccc3c(C)c(CCC(=O)O)c(=O)oc3c2C)c1
- Inhibition (Klebsiella pneumoniae): 9.77%
- Inhibition (Candida albicans): 6.48%
- Inhibition (Cryptococcus neoformans): -0.19%

Compound: CCN(CC)S(=O)(=O)c1ccc(Cl)c(C(=O)Nc2ccc3nc(C)sc3c2)c1
- Inhibition (Klebsiella pneumoniae): 4.43%
- Inhibition (Candida albicans): 3.67%
- Inhibition (Cryptococcus neoformans): -11.27%

Compound: CCn1ncc2c(NC3CCOCC3)c(CNC(=O)c3ccnn3C)c(C)nc21
- Inhibition (Klebsiella pneumoniae): -4.12%
- Inhibition (Candida albicans): 0.07%
- Inhibition (Cryptococcus neoformans): -8.07%

Compound: CC(C)C(NC(=O)Cc1cccc2ccccc12)C(=O)Nc1cccc(C#N)c1 (stereo not drawn)
- Inhibition (Klebsiella pneumoniae): 13.86%
- Inhibition (Candida albicans): 6.6%
- Inhibition (Cryptococcus neoformans): -4.4%

Compound: COc1cccc(-c2cc3c(Nc4cccnc4)nccc3[nH]2)c1
- Inhibition (Klebsiella pneumoniae): 4.5%
- Inhibition (Candida albicans): 3.5%
- Inhibition (Cryptococcus neoformans): -6.63%

Compound: COc1ccc(OC(C)C(=O)Nc2ccc(Cl)cc2C)cc1 (stereo not drawn)
- Inhibition (Klebsiella pneumoniae): 4.92%
- Inhibition (Candida albicans): 7.33%
- Inhibition (Cryptococcus neoformans): 5.96%
